# According to paper PMC8384837, “Expanding the binding specificity for RNA recognition by a PUF domain”:
# What was measured:
# Experiment in all cases: yeast three-hybrid, YBZ-1, SC-Leu-His + 0.5 mM 3-AT, 4 days
# Conditions in all cases: tags: N-Gal4 AD-HA kept; label: inside an RPR1-promoter hybrid RNA with tandem MS2 sites; ssRNA
# PUM1 PUF domain R7-SRP = PUM1 PUF domain R7-SRP (Homo sapiens, UniProt Q14671 828-1176, N1080R;E1083P)
# Summary of the method: (§1)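 The interaction score is the log change in how often each variant appears, from input to selection. Frequencies came from PCR-amplified, Illumina-sequenced repeat regions of Pumilio-1 PUF domain libraries grown in strain YBZ-1 (LexA–MS2 coat fusion, HIS3 reporter) alongside matching RNA elements. Input plates were SC-Leu and selection plates were SC-Leu-His + 0.5 mM 3-AT, each for four days, and the log2 calculation used a pseudocount of 1 where a variant was absent.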
# PUM1 PUF domain R4-RHS = PUM1 PUF domain R4-RHS (Homo sapiens, UniProt Q14671 828-1176, N971R;Q975S)
# Summary of the method: as §1
# PUM1 PUF domain R8-FHR = PUM1 PUF domain R8-FHR (Homo sapiens, UniProt Q14671 828-1176, N1122F;Y1123H;Q1126R)
# Summary of the method: as §1
# PUM1 PUF domain R3-RMR = PUM1 PUF domain R3-RMR (Homo sapiens, UniProt Q14671 828-1176, C935R;R936M;Q939R)
# Chain of PUM1 PUF domain R3-RMR (Q14671 828-1176 C935R/R936M/Q939R): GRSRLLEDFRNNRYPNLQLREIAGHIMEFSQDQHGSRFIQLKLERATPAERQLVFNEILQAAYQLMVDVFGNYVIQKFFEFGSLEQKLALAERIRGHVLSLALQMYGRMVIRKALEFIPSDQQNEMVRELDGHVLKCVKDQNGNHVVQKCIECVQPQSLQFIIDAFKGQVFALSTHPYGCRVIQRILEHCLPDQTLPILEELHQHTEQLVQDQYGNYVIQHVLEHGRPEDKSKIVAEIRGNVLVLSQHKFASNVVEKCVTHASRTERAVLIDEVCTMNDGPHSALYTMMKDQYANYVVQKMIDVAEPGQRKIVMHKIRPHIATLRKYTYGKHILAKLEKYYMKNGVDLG
# Summary of the method: as §1
# PUM1 PUF domain R3-LYV = PUM1 PUF domain R3-LYV (Homo sapiens, UniProt Q14671 828-1176, C935L;R936Y;Q939V)
# Chain of PUM1 PUF domain R3-LYV (Q14671 828-1176 C935L/R936Y/Q939V): as the sequence (Q14671 828-1176 C935R/R936M/Q939R) above, with R108L, M109Y, R112V counted along it
# Summary of the method: as §1
# PUM1 PUF domain R3-NSL = PUM1 PUF domain R3-NSL (Homo sapiens, UniProt Q14671 828-1176, C935N;R936S;Q939L)
# Chain of PUM1 PUF domain R3-NSL (Q14671 828-1176 C935N/R936S/Q939L): as the sequence (Q14671 828-1176 C935R/R936M/Q939R) above, with R108N, M109S, R112L counted along it
# Summary of the method: as §1
# PUM1 PUF domain R5-KGC = PUM1 PUF domain R5-KGC (Homo sapiens, UniProt Q14671 828-1176, C1007K;R1008G;Q1011C)
# Chain of PUM1 PUF domain R5-KGC (Q14671 828-1176 C1007K/R1008G/Q1011C): as the sequence (Q14671 828-1176 C935R/R936M/Q939R) above, with R108C, M109R, R112Q, C180K, R181G, Q184C counted along it
# Summary of the method: as §1
# PUM1 PUF domain R7-GWD = PUM1 PUF domain R7-GWD (Homo sapiens, UniProt Q14671 828-1176, S1079G;N1080W;E1083D)
# Chain of PUM1 PUF domain R7-GWD (Q14671 828-1176 S1079G/N1080W/E1083D): as the sequence (Q14671 828-1176 C935R/R936M/Q939R) above, with R108C, M109R, R112Q, S252G, N253W, E256D counted along it
# Summary of the method: as §1
# PUM1 PUF domain R8-PYA = PUM1 PUF domain R8-PYA (Homo sapiens, UniProt Q14671 828-1176, N1122P;Q1126A)
# Summary of the method: as §1
# PUM1 PUF domain R3-IYG = PUM1 PUF domain R3-IYG (Homo sapiens, UniProt Q14671 828-1176, C935I;R936Y;Q939G)
# Summary of the method: as §1
# PUM1 PUF domain R7-SHP = PUM1 PUF domain R7-SHP (Homo sapiens, UniProt Q14671 828-1176, N1080H;E1083P)
# Chain of PUM1 PUF domain R7-SHP (Q14671 828-1176 N1080H/E1083P): as the sequence (Q14671 828-1176 C935R/R936M/Q939R) above, with R108C, M109R, R112Q, N253H, E256P counted along it
# Summary of the method: as §1
# PUM1 PUF domain R5-RHD = PUM1 PUF domain R5-RHD (Homo sapiens, UniProt Q14671 828-1176, C1007R;R1008H;Q1011D)
# Summary of the method: as §1
# PUM1 PUF domain R5-RPN = PUM1 PUF domain R5-RPN (Homo sapiens, UniProt Q14671 828-1176, C1007R;R1008P;Q1011N)
# Chain of PUM1 PUF domain R5-RPN (Q14671 828-1176 C1007R/R1008P/Q1011N): as the sequence (Q14671 828-1176 C935R/R936M/Q939R) above, with R108C, M109R, R112Q, C180R, R181P, Q184N counted along it
# Summary of the method: as §1
# PUM1 PUF domain R5-KTS = PUM1 PUF domain R5-KTS (Homo sapiens, UniProt Q14671 828-1176, C1007K;R1008T;Q1011S)
# Chain of PUM1 PUF domain R5-KTS (Q14671 828-1176 C1007K/R1008T/Q1011S): as the sequence (Q14671 828-1176 C935R/R936M/Q939R) above, with R108C, M109R, R112Q, C180K, R181T, Q184S counted along it
# Summary of the method: as §1
sequence,measurement,setting,value
GGCUAGAACUAGUGGAUCCCCCGGCGCCCGGCGGCUCGAGCCCGGGUAAGUUUAAAUAGUCUGCAUGCCGCCGGGCGCCAUGCCUGCAGGUCGACUCUAGAAAACAUG,binding signal,PUM1 PUF domain R7-SRP,3.52 log2 enrichment (interaction score)
GGCUAGAACUAGUGGAUCCCCCGGCGCCCGGCGGCUCGAGCCCGGGUAAGUGUACAUAGUCUGCAUGCCGCCGGGCGCCAUGCCUGCAGGUCGACUCUAGAAAACAUG,binding signal,PUM1 PUF domain R4-RHS,2.12 log2 enrichment (interaction score)
GGCUAGAACUAGUGGAUCCCCCGGCGCCCGGCGGCUCGAGCCCGGGUAAGCGUAAAUAGUCUGCAUGCCGCCGGGCGCCAUGCCUGCAGGUCGACUCUAGAAAACAUG,binding signal,PUM1 PUF domain R8-FHR,3.71 log2 enrichment (interaction score)
GGCUAGAACUAGUGGAUCCCCCGGCGCCCGGCGGCUCGAGCCCGGGUAAGUGUAAGUAGUCUGCAUGCCGCCGGGCGCCAUGCCUGCAGGUCGACUCUAGAAAACAUG,binding signal,PUM1 PUF domain R3-RMR,1.31 log2 enrichment (interaction score)
same,binding signal,PUM1 PUF domain R3-LYV,4.97 log2 enrichment (interaction score)
GGCUAGAACUAGUGGAUCCCCCGGCGCCCGGCGGCUCGAGCCCGGGUAAGUGUAAAUAGUCUGCAUGCCGCCGGGCGCCAUGCCUGCAGGUCGACUCUAGAAAACAUG,binding signal,PUM1 PUF domain R3-NSL,2.4 log2 enrichment (interaction score)
same,binding signal,PUM1 PUF domain R5-KGC,1.52 log2 enrichment (interaction score)
same,binding signal,PUM1 PUF domain R7-GWD,2.68 log2 enrichment (interaction score)
same,binding signal,PUM1 PUF domain R3-LYV,4.4 log2 enrichment (interaction score)
same,binding signal,PUM1 PUF domain R8-PYA,2.27 log2 enrichment (interaction score)
same,binding signal,PUM1 PUF domain R4-RHS,2.87 log2 enrichment (interaction score)
same,binding signal,PUM1 PUF domain R3-IYG,4.83 log2 enrichment (interaction score)
GGCUAGAACUAGUGGAUCCCCCGGCGCCCGGCGGCUCGAGCCCGGGUAAGUCUAAAUAGUCUGCAUGCCGCCGGGCGCCAUGCCUGCAGGUCGACUCUAGAAAACAUG,binding signal,PUM1 PUF domain R7-SHP,3.63 log2 enrichment (interaction score)
GGCUAGAACUAGUGGAUCCCCCGGCGCCCGGCGGCUCGAGCCCGGGUAAGUGUGAAUAGUCUGCAUGCCGCCGGGCGCCAUGCCUGCAGGUCGACUCUAGAAAACAUG,binding signal,PUM1 PUF domain R5-RHD,5.63 log2 enrichment (interaction score)
GGCUAGAACUAGUGGAUCCCCCGGCGCCCGGCGGCUCGAGCCCGGGUAAGUGUUAAUAGUCUGCAUGCCGCCGGGCGCCAUGCCUGCAGGUCGACUCUAGAAAACAUG,binding signal,PUM1 PUF domain R5-KGC,3.36 log2 enrichment (interaction score)
same,binding signal,PUM1 PUF domain R5-RPN,3.03 log2 enrichment (interaction score)
same,binding signal,PUM1 PUF domain R5-KTS,1.52 log2 enrichment (interaction score)
